According to PubChem BioAssay AID1159580 (chemical genetic matrix, 2015):
“And” between values parts separate entries of the source, which are not always exact repeats. Equal values may be shown once. About 2,000 (36%) of roughly 5,500 compounds were called active. Inconclusive results (about 18%) are left out. No stated cut-off is given here; in the data, active means normalized growth mostly below about 0.91 (no sharp cut-off); inconclusive means no clear call, values can overlap the other calls; inactive means mostly above about 0.92. The list shows a part of the results.

Test: chemical genetic growth profiling, strain panel (AID 1159580);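 further: tested at 20 µM; growth read once vehicle control cultures reached saturation at 30 °C; 1 = growth at the plate median or of vehicle wells; lower values mean less growth of the strain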
Conditions: S. cerevisiae deletion strains, growth OD

Measured: normalized growth

CN(C)CCCN1c2ccccc2Sc2ccccc21
inactive: locus YAL013W, strain DEP1, active compounds read low 0.988 and 0.967 | locus YAL021C, strain ccr4, active compounds read low 0.92 | locus YAL026C, strain drs2, active compounds read low 0.936 | locus YAL030W, strain snc1, active compounds read low 1.01 | locus YAL040C, strain CLN3, active compounds read low 0.964 | locus YBL061C, strain skt5, active compounds read low 1 | locus YBR009C, strain hhf1, active compounds read low 0.985 | locus YBR021W, strain FUR4, active compounds read low 0.961 | locus YBR023C, strain chs3, active compounds read low 1 | locus YBR171W, strain sec66, active compounds read low 0.996 | locus YBR229C, strain ROT2, active compounds read low 0.999 | locus YBR231C, strain swc5, active compounds read low 1.03 | locus YBR279W, strain paf1, active compounds read low 0.977 | locus YCL011C, strain gbp2, active compounds read low 0.996 | locus YCL016C, strain dcc1, active compounds read low 1.01 | locus YCL029C, strain bik1, active compounds read low 1.02 | locus YCL061C, strain MRC1 (second series), active compounds read low 0.983 | locus YCL061C, strain MRC1, active compounds read low 0.993 | locus YCL069W, strain vba3, active compounds read low 0.978 | locus YCR088W, strain abp1, active compounds read low 0.984 | locus YDL005C, strain med2, active compounds read low 1.03 | locus YDL035C, strain GPR1, active compounds read low 1.02 | locus YDL040C, strain nat1, active compounds read low 1 | locus YDL074C, strain BRE1, active compounds read low 1.01 | locus YDL101C, strain DUN1, active compounds read low 1.03 | locus YDL134C, strain PPH21, active compounds read low 1.01 | locus YDL185W, strain tfp1, active compounds read low 1.01 | locus YDL192W, strain arf1, active compounds read low 1.02 | locus YDR001C, strain nth1, active compounds read low 0.985 | locus YDR069C, strain doa4, active compounds read low 0.94 | locus YDR101C, strain arx1, active compounds read low 1.01 | locus YDR137W, strain rgp1, active compounds read low 1.13 | locus YDR150W, strain NUM1, active compounds read low 1.01 | locus YDR159W, strain sac3, active compounds read low 0.984 | locus YDR162C, strain NBP2, active compounds read low 1 | locus YDR195W, strain ref2 1.07 | locus YDR297W, strain sur2, active compounds read low 1.01 | locus YDR318W, strain mcm21, active compounds read low 1.02 | locus YDR334W, strain swr1, active compounds read low 0.95 | locus YDR335W, strain msn5, active compounds read low 0.994 | locus YDR363W, strain ESC2, active compounds read low 0.976 | locus YDR388W, active compounds read low 1.01 | locus YDR392W, strain spt3, active compounds read low 1.09 | locus YDR502C, strain sam2, active compounds read low 1.01 | locus YEL003W, strain gim4, active compounds read low 0.994 | locus YEL037C, strain rad23, active compounds read low 0.976 | locus YEL061C, strain CIN8 (second series), active compounds read low 0.96 | locus YEL061C, strain CIN8, active compounds read low 1 | locus YER002W, strain NOP16, active compounds read low 0.988 | locus YER015W, strain faa2, active compounds read low 0.991 | locus YER016W, strain bim1, active compounds read low 0.986 | locus YER110C, active compounds read low 1.02 | locus YER111C, strain swi4, active compounds read low 0.973 | locus YER155C, strain BEM2 (second series), active compounds read low 1.01 | locus YER155C, strain BEM2, active compounds read low 1 | locus YER167W, strain BCK2, active compounds read low 1.01 | locus YFR010W, strain ubp6, active compounds read low 0.92 | locus YGL078C, strain dbp3, active compounds read low 1.01 | locus YGL086W, strain mad1, active compounds read low 1.02 | locus YGL167C, strain pmr1, active compounds read low 0.981 | locus YGL173C, strain kem1, active compounds read low 0.981 | locus YGL227W, strain vid30, active compounds read low 0.996 | locus YGL240W, strain doc1, active compounds read low 1.04 | locus YGL248W, strain PDE1, active compounds read low 1 | locus YGL253W, strain hxk2, active compounds read low 0.994 | locus YGR078C, strain PAC10, active compounds read low 1.01 | locus YGR135W, strain pre9, active compounds read low 0.993 | locus YGR229C, strain SMI1, active compounds read low 0.971 | locus YGR252W, strain gcn5, active compounds read low 0.975 | locus YHR013C, strain ard1, active compounds read low 0.964 | locus YHR027C, strain rpn1, active compounds read low 0.989 | locus YHR030C, strain SLT2, active compounds read low 1 and 1.01 | locus YHR079C, strain IRE1 (second series), active compounds read low 1.01 | locus YHR079C, strain IRE1, active compounds read low 1.01 | locus YHR094C, strain hxt1, active compounds read low 1.01 | locus YHR129C, strain ARP1, active compounds read low 1.02 | locus YHR142W, strain chs7, active compounds read low 1.01 | locus YHR200W, strain rpn10, active compounds read low 1.02 | locus YIL066C, strain RNR3, active compounds read low 1 | locus YIL073C, strain SPO22, active compounds read low 1.02 | locus YIL125W, strain kgd1, active compounds read low 1.01 | locus YIR030C, strain dcg1, active compounds read low 1.02 | locus YJL092W, strain hpr5, active compounds read low 0.989 | locus YJL095W, strain BCK1 (second series), active compounds read low 1 | locus YJL095W, strain BCK1, active compounds read low 0.987 and 1.02 | locus YJL115W, strain asf1, active compounds read low 0.975 | locus YJL129C, strain trk1, active compounds read low 1.01 | locus YJL134W, strain LCB3, active compounds read low 1 | locus YJL154C, strain vps35, active compounds read low 0.977 | locus YJL164C, strain tpk1, active compounds read low 0.992 | locus YJL166W, strain qcr8, active compounds read low 0.995 | locus YJL168C, strain set2, active compounds read low 1.02 | locus YJL187C, strain SWE1 (second series), active compounds read low 1 | locus YJR043C, strain POL32, active compounds read low 1.02 | locus YJR066W, strain TOR1, active compounds read low 0.963
